# SENP8 block-1: SENP8 protease inhibitors, primary screen, biochemical, luminescence | Sentrin-specific protease 8 (Homo sapiens), Q96LD8 | purified SENP8, Z-RLRGG-aminoluciferin cleavage | inhibition, % at 10 µM | 330,000 tested, 1.2% active; in the data active = inhibition above about 50%
# PPC-1+TRAIL kill: compounds killing PPC-1 cancer cells with TRAIL present, primary screen, TRAIL potentiator project, ATPLite luminescence, uHTS | 220,000 tested, 0.41% active | PPC-1 cells + TRAIL, ATPLite viability luminescence | cell killing (% activity), % at 4 µM or 5 µM | AID 1443, 2008;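 active = cell killing above 50% in the first pass at 4 µM, then a duplicate retest at 5 µM averaging 50% or more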;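 note: plate controls were cells with TRAIL plus DMSO for no effect and medium-only wells lacking cells for full effect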
# SENP6 block: SENP6 protease inhibitors, primary screen, biochemical, luminescence, uHTS; AID 2599, 2010; 330,000 tested, 1.8% active; Sentrin-specific protease 6 (Homo sapiens), Q9GZR1; inhibition, % at 10 µM; Recombinant SENP6 catalytic domain, aminoluciferin luminescence;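 active = inhibition above about 50% at the single tested dose, limit read from the data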;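 note: plate controls were DMSO wells with enzyme for no effect and DMSO wells lacking enzyme for full effect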
# Target sequence (Q9GZR1 628-1112 limits assumed): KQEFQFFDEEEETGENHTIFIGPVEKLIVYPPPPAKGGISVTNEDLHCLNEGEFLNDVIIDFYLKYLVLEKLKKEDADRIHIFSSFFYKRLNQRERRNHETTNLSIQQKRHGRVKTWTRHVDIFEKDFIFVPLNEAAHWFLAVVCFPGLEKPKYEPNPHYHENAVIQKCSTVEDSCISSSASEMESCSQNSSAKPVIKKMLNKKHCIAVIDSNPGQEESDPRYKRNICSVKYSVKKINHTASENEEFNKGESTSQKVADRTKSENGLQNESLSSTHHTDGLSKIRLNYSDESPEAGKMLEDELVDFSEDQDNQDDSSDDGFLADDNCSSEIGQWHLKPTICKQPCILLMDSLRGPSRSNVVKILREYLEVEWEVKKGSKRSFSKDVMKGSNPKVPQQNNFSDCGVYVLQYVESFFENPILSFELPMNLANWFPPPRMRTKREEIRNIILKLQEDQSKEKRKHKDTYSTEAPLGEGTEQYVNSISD
# C8 TRAIL sens: viability loss with TRAIL in NB7+C8 cells, primary screen, TRAIL sensitizer project, cell-based, ATPlite luminescence; 360,000 tested, 1% active; AID 624354, 2012; inhibition (viability loss, TRAIL sensitization), % at 10 µM;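 active = compounds causing at least 50% loss of cell viability in the single-dose screen, relative to plate controls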
# SENP7 inh: SENP7 protease inhibitors, primary screen, biochemical, luminescence, uHTS. Sentrin-specific protease 7 (Homo sapiens), Q9BQF6. recombinant SENP7, Z-RLRGG-aminoluciferin luminescence, 40 min. inhibition, % at 5 µM. 330,000 tested, 1.5% active;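 active = inhibition above about 50% at the single test dose, limit read from the data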;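 note: plate controls were DMSO with enzyme for no effect and no enzyme buffer wells for full effect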
# SENP8 block-2: human SENP8 protease inhibitors, primary screen, biochemical, fluorescence, Nedd8 protein substrate, uHTS; Sentrin-specific protease 8 (Homo sapiens), Q96LD8; recombinant SENP8; inhibition, % at 20 µM; 360,000 tested, 0.64% active; AID 602440, 2012; in the data active = inhibition mostly above about 40%, no sharp cut-off; inactive = mostly below about 27%
# SENP8 inh conf: human SENP8 protease inhibitors, confirmation, biochemical, Nedd8 protein substrate, single concentration; inhibition, % at 25 µM; AID 624319, 2012; shares compounds with SENP8 block-2; purified SENP8, Nedd8-AMC/pro-Nedd8 cleavage fluorescence, 30 min; 1,400 tested, 15% active; in the data active = inhibition mostly above about 39%, no sharp cut-off; inactive = mostly below about 34%
# Active calls of the source: *; / = no result shown. Only some compounds are listed: those with a hit (about 3% of all), similar ones and a draw of the others.
SMILES,SENP8 block-1,PPC-1+TRAIL kill,SENP6 block,C8 TRAIL sens,SENP7 inh,SENP8 block-2,SENP8 inh conf
N#CCc1ccc(NC(=O)c2ccc(CN3CCc4ccccc4C3)cc2)cc1,4,/,13,18,4,59*,12
Cc1ccccc1Nc1cccc2nonc12,-6,14,1,3,2,45*,34
CCc1nnc(NC(=O)CSc2ccc(-c3ccc(C)cc3)nn2)s1,-2,40,0,42,5,2,/
C[C@@H]1COC(=O)[C@H](Cc2ccc(F)cc2)CC/C=C/C[C@@H](CC(=O)N[C@@H](CO)Cc2ccccc2)C(=O)N1,15,/,6,7,-4,18,/
Cc1c(NC(=O)c2cc(-c3ccccc3)nc3ccccc23)c(=O)n(-c2ccccc2)n1C,-17,/,-9,-1,1,13,/
CCC(C)[C@H](NS(=O)(=O)c1ccc(C)cc1)C(=O)N1CCC(C(=O)N2CCC(C(=O)OC)CC2)CC1 (stereo partly specified),-3,/,13,-12,6,46*,3
COc1cc(/C=N/NC(=O)c2cc(-c3c(C)nn(-c4ccccc4)c3C)n[nH]2)ccc1O,8,-1,9,1,10,-146,/
COc1ccc(C(=O)O/N=C(\N)c2cccc(C)c2)cc1OC,6,/,31,2,29,6,/
O=C1/C(=C/c2ccc([N+](=O)[O-])cc2)C=C(c2ccccc2)N1c1ccccc1,0,12,2,11,2,2,/
Cc1ccccc1CN1CCC(n2nccc2NC(=O)CCOc2ccccc2)CC1,8,/,-17,3,-2,13,/
COc1ccc(N2Nc3n[nH]c(N)c3N2)cc1,-6,15,19,-3,16,51*,10
COc1ccc(Nc2nc(N)nc(CN3CCc4ccccc4C3)n2)cc1,7,-19,6,-2,6,44*,29
COc1cc(/C=N/N2CCOCC2)ccc1OCc1ccc(Cl)cc1,4,13,23,-4,6,42*,8
C[C@H](CO)N1C[C@H](C)[C@@H](CN(C)S(=O)(=O)c2cn(C)cn2)OCc2cnnn2CCCC1=O,/,/,/,-8,/,12,/
CCOC(=O)c1c(NC(=O)/C=C/c2ccc(C)o2)sc(C)c1C,-6,-5,-5,-7,-7,-81,/
COc1ccc(-c2cc(C(F)(F)F)c3c(=O)n(-c4ccccc4)[nH]c3n2)cc1,23,19,46,2,4,41*,32
C[C@H](CO)N1C[C@H](C)[C@@H](CN(C)Cc2cccnc2)Oc2cc(-c3cccnc3)ccc2S1(=O)=O,/,/,/,-3,/,19,/
C/C(=C\C(=O)c1ccccc1)Nc1ccc2c(c1)OCO2,-18,-24,-11,23,1,67*,21
Oc1ccc(NCc2ccc(OCc3ccccc3)cc2)cc1,/,/,/,8,/,32,/
CCOc1ccc(N=Nc2c(=O)[nH]n3c(=O)c4c([nH]c23)CCCC4)cc1,-8,-3,-15,-4,-2,54*,10
CN(C)c1ccc(NC(=O)CN2CCC(N3CCCCC3)CC2)cc1,4,8,-2,0,1,42*,-12
O=C(COC(=O)c1cc(S(=O)(=O)N2CCc3ccccc3C2)ccc1Cl)NCc1ccco1,4,8,19,-20,18,42*,57*
COc1ccc(N2CCN(CCC(O)c3ccc4ccccc4c3)CC2)cc1 (stereo unspecified),-11,/,-23,8,-15,13,/
O=[N+]([O-])c1ccccc1NC1CCN(Cc2ccccc2)CC1,1,17,-16,6,11,44*,20

# Bioassay records: PubChem, Sanford-Burnham Center for Chemical Genomics
